# PubChem BioAssay AID746 (The Scripps Research Institute Molecular Screening Center, 2007)
# In all, about 60,000 compounds went through this assay and about 370 (0.62%) were called active. No stated cut-off is given here; in the data, active means inhibition above about 17%; inactive means the rest. This excerpt belongs to a sample that is enriched for actives.
# Molecular target: Mitogen-activated protein kinase 10 (Homo sapiens) (UniProt P53779)
# Test: JNK3 kinase activity inhibitors, primary screen, biochemical, human, purified enzyme (AID 746);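 further: 0% = DMSO and 100% = reference inhibitor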
# Settings: HTS, at 8 µM, stronger effect = higher value
# Mitogen-activated protein kinase 10 (Homo sapiens), sequence (P53779 whole entry, looked up): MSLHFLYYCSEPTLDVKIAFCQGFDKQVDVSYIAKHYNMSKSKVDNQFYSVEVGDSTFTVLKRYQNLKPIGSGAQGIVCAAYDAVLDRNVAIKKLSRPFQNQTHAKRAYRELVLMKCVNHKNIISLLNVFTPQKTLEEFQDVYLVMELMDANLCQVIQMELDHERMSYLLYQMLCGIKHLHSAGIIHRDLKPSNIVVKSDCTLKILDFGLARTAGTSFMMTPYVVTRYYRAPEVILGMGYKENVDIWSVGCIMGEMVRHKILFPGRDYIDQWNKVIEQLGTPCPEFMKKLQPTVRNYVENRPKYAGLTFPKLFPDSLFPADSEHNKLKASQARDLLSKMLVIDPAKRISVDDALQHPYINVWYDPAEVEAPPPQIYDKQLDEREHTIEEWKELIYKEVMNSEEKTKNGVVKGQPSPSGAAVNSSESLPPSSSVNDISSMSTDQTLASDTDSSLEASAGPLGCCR
row,Structure (SMILES),inhibition
1,CCOc1ccccc1C1NC(=O)NC(C)=C1C(=O)OCc1ccco1 (stereo not given),2.09% (inactive)
2,CCN=C1SC(CC(=O)Nc2ccc(C)cc2)C(=O)N1CC (stereo not given),0.86% (inactive)
3,Cc1ccc2oc(=O)c3cnn(CC(=O)N4CCCCCC4)c3c2c1,0.73% (inactive)
4,Cc1ccc(CNC(=O)CCCNC(=O)c2ccc(Cl)cc2)n1C,10.2% (inactive)
5,O=C(OC(C(=O)NC1CCCC1)c1ccc(F)cc1)c1ccno1 (stereo not given),-3.98% (inactive)
6,CCOc1cc2c(cc1OCC)C(C(=O)O)C(c1ccc(OC)c(O)c1)N(C)C2=O (stereo not given),-0.42% (inactive)
7,COc1ncnc2c1N=C1CC(C)(C)CC(N)=C1S2,-12.2% (inactive)
8,Cc1ccc2c(c1)C(O)(CC(=O)c1cccnc1)C(=O)N2 (stereo not given),4.44% (inactive)
9,CCOC(=O)CC1C(=O)NCCN1C(=O)COc1ccc(Br)cc1C (stereo not given),1.6% (inactive)
10,CCOC(=O)N1CCN(S(=O)(=O)c2cc3c(cc2C)NC(=O)CO3)CC1,1.04% (inactive)
11,O=C1c2ccccc2-c2ncnc3c(N4CCOCC4)cc(N4CCOCC4)c1c23,-9.75% (inactive)
12,O=C(CSCc1cccs1)N1CCCC1,5.67% (inactive)
13,COC(=O)c1cc(NC(=O)CN2CCC(C(N)=O)(N3CCCCC3)CC2)cc(C(=O)OC)c1,-2.8% (inactive)
14,COC(=O)c1[nH]c2ccccc2c1NS(=O)(=O)c1ccc(OC)cc1OC,2.86% (inactive)
15,O=P(c1cccs1)(c1cccs1)c1cccs1,-3.85% (inactive)
16,COc1ccc(COC(=O)c2n[nH]c3ccccc23)cc1F,54.8% (active)
17,Cc1cc2c(=O)n(C)c(SCC(=O)c3cc4ccccc4o3)nc2s1,-3.37% (inactive)
18,COc1ccc(C)c2sc(=NC(=O)c3ccc(C#N)cc3)n(C)c12,1.99% (inactive)
19,O=C(C1CCC1)N1CCc2cc(S(=O)(=O)NCc3cccnc3)ccc21,-6.87% (inactive)
20,CNC(=O)c1nnn(-c2ccccc2)c1C(=O)NC,-3.49% (inactive)
21,COc1ccccc1C(=O)N1CCN=C1SCc1cccnc1,-7.75% (inactive)
22,CCC(C)NC(=O)N[C@@H](CCSC)C(=O)O (stereo not given in full),1.22% (inactive)

row,Structure (SMILES),inhibition
1,COc1cccc(OC)c1C(=O)Nc1nnc(C(C)C)s1,-2.05% (inactive)
2,O=C(O)c1cccc2c1C(=O)N(C1CCCCC1)C2,-0.07% (inactive)
3,CCCCOc1ccc(C(=O)NCc2ccco2)cc1,0.41% (inactive)
4,Cn1cnc2c1c(=O)n(Cc1c(Cl)cccc1Cl)c(=O)n2C,2.26% (inactive)
5,CS(=O)(=O)N1CCCC(C(=O)N2CCOCC2)C1 (stereo not given),6.57% (inactive)
6,Cc1c(CN2CCC(C)CC2)c(=O)n(-c2ccccc2)n1C,0.5% (inactive)
7,CC(=O)NC(C)(C)C1CC=C(C)/C(=N\O)C1 (stereo not given),0.98% (inactive)
8,CC(=O)c1ccc(N2C(=NC(=O)C(C)C)SC3CS(=O)(=O)CC32)cc1 (stereo not given),3.06% (inactive)
9,CS(=O)(=O)N1CCN(C(=O)Cc2ccccc2)CC1,7.69% (inactive)
10,CCN(c1ccccc1)S(=O)(=O)c1ccc(N)cc1,2.15% (inactive)
11,Cc1cc(C(=O)O)c(S(C)(=O)=O)s1,0.82% (inactive)
12,CC(=O)c1sc2nc(SCC(=O)N3CCCCC3)[nH]c(=O)c2c1C,19.7% (active)
13,O=C(NCC12CC3CC(C1)CC(CNC(=O)N1CCCC1)(C3)C2)N1CCCC1,2.23% (inactive)
14,CCCCc1nc2ccccc2c(=O)n1NC(=O)c1c(O)c2cccc3c2n(c1=O)CC3,-6.2% (inactive)
15,COc1ccc(NC(=O)c2c(SC)nsc2SC)cc1,-3.4% (inactive)
16,CCOc1cc(C(=O)Nc2ncccn2)cc(OCC)c1OCC,-1.81% (inactive)
17,CCOC(=O)c1cccc(NC(=O)CCc2c(C)nc3ncnn3c2C)c1,4.2% (inactive)
18,C=CCN(c1ccc(C(N)=O)cc1)S(C)(=O)=O,4.4% (inactive)
19,CCn1cc(C(=O)N2CCN(C3CCCCC3)CC2)c2cc(OC)c(OC)cc2c1=O,-1.36% (inactive)
20,CC1CSc2nnc(CCc3ccccc3)n21 (stereo not given),16.5% (inactive)
21,O=C(CSc1nnc(-c2ccco2)o1)NCC(=O)c1ccccc1,-0.03% (inactive)
22,CCCn1c(SCC(=O)Nc2c(C)cccc2C)nnc1C(C)C,-2.91% (inactive)

row,Structure (SMILES),inhibition
1,CC(C)COC(=O)C1C2C=CC3(CN(C(C)c4ccc(Br)cc4)C(=O)C13)O2 (stereo not given),-6.16% (inactive)
2,Fc1c(F)c(C(F)(F)F)c(F)c(F)c1N1CCN(c2ccc3nnc(C(F)(F)F)n3n2)CC1,-2.37% (inactive)
3,O=C(CSc1nc2c(cnn2-c2ccc(F)cc2)c(=O)[nH]1)N1CCCCCC1,1.45% (inactive)
4,COCCN1Cc2cccc(C(=O)Nc3ccccc3OC)c2C1=O,2.47% (inactive)
5,O=C(Cn1[nH]c(=O)c2ccccc2c1=O)Nc1cccc(-c2nnc3n2CCCCC3)c1,-2.76% (inactive)
6,CCN1CCN(C(=O)CN(C)S(=O)(=O)c2ccc(OC)cc2)CC1,-5.84% (inactive)
7,N#Cc1c(/N=C/N2CCCC2)oc(-c2ccccc2)c1-c1ccccc1,-3.67% (inactive)
8,CN(c1nc2ccccc2n2c(-c3ccco3)nnc12)S(=O)(=O)c1ccccc1,-4.26% (inactive)
9,CC(=O)Oc1ccc(C)cc1N1C(=O)c2ccc(C(=O)O)cc2C1=O,0.63% (inactive)
10,CCOC(=O)CSc1nnc(NC(=O)c2cccc(S(=O)(=O)N3CCCCC3)c2)s1,-2.01% (inactive)
11,CCN(CC)S(=O)(=O)c1cccc(C(=O)NCC(=O)OCC(=O)NCc2ccccc2)c1,-1.17% (inactive)
12,CCCc1cc(=O)[nH]c(SCC(=O)OCc2ccccc2)n1,-3.94% (inactive)
13,O=C(Nc1cc(C(F)(F)F)ccc1Cl)c1cc(C2CC2)on1,4.08% (inactive)
14,Clc1ccc(Cc2nnc(-c3cccs3)o2)cc1,2.19% (inactive)
15,Cc1ccsc1CNn1cnnc1SCc1ccccc1F,-1.56% (inactive)
16,CCc1ccc(-c2nnn(Cc3nc4ccccc4s3)n2)cc1,-6.35% (inactive)
17,Cn1c(=O)c2c(nc(SCCNS(=O)(=O)c3ccccc3)n2C)n(C)c1=O,-3.56% (inactive)
18,COc1cc(Br)cc(/C=N/c2ncn[nH]2)c1O,-2.89% (inactive)
19,O/N=C(\c1ccc2c(c1)OCCO2)C1CCCCC1,-1.18% (inactive)
20,CN(C(=O)C1CCOC1)c1nnc(-c2cccnc2)s1 (stereo not given),-0.13% (inactive)
21,O=C1NC2(CCCCC2)N=C1c1ccccc1,0.31% (inactive)
22,O=S(=O)(NCCOc1cccc2cccnc12)c1ccc(F)cc1,-0.52% (inactive)

row,Structure (SMILES),inhibition
1,COc1ccc(-c2cc(C(=O)NC(C(=O)O)C(C)C)c(C)o2)cc1OC (stereo not given),1.2% (inactive)
2,Oc1ccc2nc(Cc3ccccc3)[nH]c2c1,5.45% (inactive)
3,CCSC1(SCC)N=C(N)C2(C#N)C(c3ccccc3)NC(C)=CC12C#N (stereo not given),0.03% (inactive)
4,CCCC(=O)N=c1sc2cccc(F)c2n1C,-1.7% (inactive)
5,Cc1ccc2oc(=O)c3cnn(CC(=O)N4CCN(c5ccccn5)CC4)c3c2c1,37.2% (active)
6,COc1cc(C(=O)Nc2nccs2)cc(OC)c1OC,8.3% (inactive)
7,CCCOc1ccc(C2c3c(oc4cc(C)c(C)cc4c3=O)C(=O)N2CCCN2CCOCC2)cc1 (stereo not given),3.64% (inactive)
8,Nc1nnc(SCCN2C(=O)c3ccccc3S2(=O)=O)s1,-1.92% (inactive)
9,C=CCNC(=O)CSc1nc2sc(C)c(C)c2c(=O)[nH]1,-0.43% (inactive)
10,CCOC(=O)c1sc2nc(CSCC(=O)OCc3ccc(C(=O)OC)o3)[nH]c(=O)c2c1C,0.98% (inactive)
11,CCCC(=O)Nc1ccc2c(c1)nc1n2CCSC1,-5.4% (inactive)
12,Cc1ccnc(N2CCN(C(=O)CSc3nc4ccccc4nc3N3CCCCC3)CC2)c1,6.1% (inactive)
13,CCOC(=O)C1CCCN(C(=O)Cn2ncc3c(=O)oc4ccc(C)cc4c32)C1 (stereo not given),0.71% (inactive)
14,O=C(Nc1nsc(-c2ccccc2)n1)c1ccncc1,1.54% (inactive)
15,CC(C)CC(=O)N=C1SC2CS(=O)(=O)CC2N1CCc1ccccc1 (stereo not given),-1.83% (inactive)
16,CCOC(=O)c1c(NC(=O)c2cccs2)sc(C)c1C,6.19% (inactive)
17,Cc1nnc(NC(=O)CSc2nccn2-c2cccc(C)c2C)s1,-4.27% (inactive)
18,COC(=O)C(CC(=O)Nc1cc(C)ccc1C)Nc1ccccc1OC (stereo not given),-2.33% (inactive)
19,O=C(Cn1cnc2c(cnn2-c2ccccc2)c1=O)NCc1ccccc1,3.12% (inactive)
